Screen size: about 39,000 compounds; about 220 (0.56%) showed activity. The sample as a whole holds a higher share of actives than the screen did. Values without a mark were called inactive.
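Note: Wild-type cells incubated without shaking, value is the mean of two biological replicates.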

The experiment has as its system Escherichia coli K-12 BW25113. The experiment is described as follows: relative growth (OD600 normalised to plate interquartile mean) (fraction); higher = less growth inhibition, active = 0.2 or less. As to conditions: 50 µM; LB; incubation time: overnight (16-24 h).
With `Cc1noc(C)c1S(=O)(=O)Nc1ccc2c(c1)C(=O)N([C@H](C)CO)C[C@@H](C)[C@H](CN(C)S(=O)(=O)c1ccc(Cl)cc1)O2`, the relative growth is 1.
`Cc1ccc(S(=O)(=O)N(C)C[C@H]2Oc3c(NC(=O)c4cnccn4)cccc3C(=O)N([C@H](C)CO)C[C@@H]2C)cc1`: the relative growth was 0.975.
The value for `CC(C)NC(=O)Nc1cccc2c1O[C@H](CN(C)Cc1ccc(-c3ccccc3)cc1)[C@@H](C)CN([C@@H](C)CO)C2=O` was 0.997; that for `CCOC(=O)c1ccc(N2NC(=O)/C(=C/c3ccc([N+](=O)[O-])o3)C2=O)cc1` was 0.984; that for `C[C@H]1CCCCO[C@H](CN(C)C(=O)Nc2ccc(F)cc2)[C@@H](C)CN([C@@H](C)CO)C(=O)c2cc(NS(=O)(=O)c3ccc(Cl)cc3)ccc2O1` was 0.987.
With `CO[C@H]1CN(C)C(=O)c2cc(NS(=O)(=O)CC(F)(F)F)ccc2OC[C@@H](C)N(Cc2nccs2)C[C@@H]1C` the figure was 0.962; with `Cc1ccc(S(=O)(=O)Nc2ccc3c(c2)C(=O)N([C@@H](C)CO)C[C@H](C)[C@H](CN(C)S(C)(=O)=O)OCCCC[C@@H](C)O3)cc1`, 1; with `C[C@H]1CN([C@@H](C)CO)C(=O)c2c(c3ccccc3n2C)-c2ccccc2CO[C@@H]1CN(C)S(=O)(=O)c1ccc(C(F)(F)F)cc1`, 1.
In the case of `CN(C)c1ccc(O)c2c1C[C@@H]1C[C@@H]3[C@@H](N(C)C)C(=O)C(C(N)=O)=C(O)[C@]3(O)C(=O)[C@H]1C2=O`, the relative growth was 0.0589 (active).
With `COC1C=COC2(C)Oc3c(C)c(O)c4c(O)c(c5c(nc6cc(C)ccn65)c4c3C2=O)NC(=O)C(C)=CC=CC(C)C(O)C(C)C(O)C(C)C(OC(C)=O)C1C` (configuration not stated), the relative growth was 0.0499 (active).
For `COc1ccc(C#Cc2ccc3c(c2)O[C@@H](CN(C)C(=O)CN2CCOCC2)[C@@H](C)CN([C@H](C)CO)S3(=O)=O)cc1`, the relative growth is 0.997.
Turning to `CO/N=C(\C(=O)N[C@@H]1C(=O)N2C(C(=O)O)=C(C[n+]3ccn4ncccc43)CS[C@H]12)c1nsc(N)n1`, the relative growth was 0.0425 (active).
With `Cc1scc2c1N(C(=O)CN1CCN(C)CC1)c1ccccc1NC2=O.Cl` the figure was 0.044 (active); with `C[C@@H]1CN([C@H](C)CO)C(=O)c2cc(NC(=O)C3CC3)ccc2O[C@@H]1CN(C)S(=O)(=O)c1ccccc1`, 0.987.
With `NC1(CC(=O)O)CCN(Cc2ccccc2)CC1` the figure was 0.999; with `CCOc1ccc2c(c1)-c1c(ssc1=S)C(C)(C)N2C`, 0.993.
On to `COc1ccc(S(=O)(=O)N(C)C[C@@H]2Oc3ncc(C#Cc4ccc(F)cc4)cc3C(=O)N([C@H](C)CO)C[C@@H]2C)cc1`, for which the relative growth is 1.05.
The value for `Cc1noc(C)c1NC(=O)Nc1ccc2c(c1)C(=O)N([C@H](C)CO)C[C@@H](C)[C@H](CN(C)S(=O)(=O)c1cccs1)OCCCC[C@H](C)O2` was 0.988; that for `NC[C@H]1O[C@H](O[C@H]2[C@H](O[C@@H]3O[C@H](CO)[C@@H](O)[C@H]3O)[C@@H](O)[C@H](N)C[C@@H]2N)[C@H](N)[C@@H](O)[C@@H]1O` was 0.515; that for `C[C@H](CO)N1C[C@H](C)[C@H](CN(C)S(=O)(=O)c2cn(C)cn2)OCCCC[C@H](C)Oc2ccc(NS(=O)(=O)c3cccs3)cc2C1=O` was 1.01.
With `NCC[C@@H]1CC[C@H](NC(=O)C2CC2)[C@H](CO)O1` the figure was 0.995.
As to `CO[C@@H]1CN(C)C(=O)c2cc(NS(=O)(=O)CC(F)(F)F)ccc2OC[C@@H](C)N(C(=O)c2ccc3c(c2)OCO3)C[C@H]1C`, the relative growth is 0.937.
The value for `Cc1noc(C)c1NC(=O)N(C)C[C@@H]1Oc2ncc(C#CCN(C)C)cc2C(=O)N([C@H](C)CO)C[C@@H]1C` was 0.979; that for `C[C@H]1CN([C@@H](C)CO)C(=O)Cc2cc(NC(=O)Nc3ccccc3)ccc2O[C@H]1CN(C)Cc1ccc(Oc2ccccc2)cc1` was 1.01; that for `O=c1[nH]cc(Nc2ccccc2)c(=O)[nH]1` was 1.01.
Regarding `COC(=O)[C@H](Cc1ccc(N=[N+]=[N-])cc1)N1CC2=C[C@@H](C3CC3)n3c(=O)n(C)c(=O)n3[C@H]2[C@@H]1[C@@H](O)Cc1ccccc1`, the relative growth was 0.989.
Turning to `COc1ccc2cc1Oc1ccc(cc1)C[C@H]1c3c(cc4c(c3Oc3cc5c(cc3OC)CCN(C)[C@@H]5C2)OCO4)CCN1C`, the relative growth was 0.993.
The value for `Cc1c(-c2ccccc2)n(C[C@@H](O)CN)c2ccccc12` was 0.892; that for `CCN1CCN(c2cc3c(cc2F)c(=O)c(C(=O)O)cn3C2CC2)CC1` was 0.0449 (active); that for `COc1ccc(S(=O)(=O)N2C[C@H](O)COC[C@@H]3O[C@@H](CC(=O)NCCCN4CCOCC4)CC[C@H]32)cc1` was 0.999.
The value for `C[C@H]1CCCCO[C@H](CN(C)C(=O)Nc2ccccc2)[C@@H](C)CN([C@@H](C)CO)C(=O)c2cc(NS(=O)(=O)c3cccs3)ccc2O1` was 1.02; that for `Cc1nnc(SCC2=C(C(=O)[O-])N3C(=O)C(NC(=O)Cn4cnnn4)C3SC2)s1.[Na+]` (configuration not stated) was 0.0433 (active).
With `CNC(=O)NCc1ccc2c(c1)OCO2` the figure was 1.
With `O=c1[nH]cc(F)c(=O)[nH]1`, the relative growth is 0.196 (active).
The value for `C[C@H](CO)N1C[C@H](C)[C@@H](CN(C)C(=O)Nc2ccc(F)cc2)OCc2ccccc2-c2ccccc2C1=O` was 0.975; that for `Oc1c(Br)cc(Br)c2cccnc12` was 0.379; that for `Oc1c(Cl)cc(Cl)cc1Sc1cc(Cl)cc(Cl)c1O` was 0.202.
With `O=C(c1ccccc1F)N1CCNCC1` the figure was 0.999; with `COc1ccc2c3c([nH]c2c1)[C@H](CO)N(C[C@]13CN(C1)C(=O)Cc1cccnc1)S(=O)(=O)c1ccc(cc1)C`, 0.987; with `Cn1nc(-c2ccccn2)nc2c(=O)n(C)c(=O)nc1-2`, 0.933.
The value for `COc1ccc(S(=O)(=O)N(C)C[C@@H]2OCCCC[C@H](C)Oc3ccc(NC(=O)Nc4cccc5ccccc45)cc3C(=O)N([C@H](C)CO)C[C@H]2C)cc1` was 0.966.
Turning to `O=C(C[C@@H]1C=C[C@H](NC(=O)c2cnccn2)[C@H](CO)O1)NCc1ccccc1F`, the relative growth is 1.03.
The value for `C[C@@H]1CN([C@H](C)CO)C(=O)Cc2cc(NC(=O)CCCN(C)C)ccc2O[C@@H]1CN(C)S(=O)(=O)c1ccc(Cl)cc1` was 0.973; that for `Cc1cc(-c2ccccc2)nc(-c2ccccc2)c1C` was 0.937; that for `O=C1NCCN1c1ncc([N+](=O)[O-])s1` was 0.0407 (active).
With `C[C@@H]1CN([C@H](C)CO)C(=O)Cc2cc(NS(=O)(=O)c3cccs3)ccc2O[C@@H]1CN(C)Cc1ccc(Cl)c(Cl)c1`, the relative growth is 1.01.
`O=C(C1CC1)N1CCN(c2ncccn2)CC1`: the relative growth was 0.991.
The value for `C[C@@H]1CN([C@@H](C)CO)C(=O)c2cccc(NC(=O)c3ccc(-c4nccs4)cc3)c2O[C@H]1CN(C)C(=O)Nc1cccc2ccccc12` was 0.886; that for `C[C@@H]1CN([C@H](C)CO)C(=O)Cc2cc(NC(=O)Nc3ccc4c(c3)OCO4)ccc2O[C@@H]1CN(C)Cc1ccc(C(F)(F)F)cc1` was 1.02.
The value for `CO[C@@H]1[C@@H](OC(=O)c2ccc(C)[nH]2)[C@@H](O)[C@@H](Oc2ccc3c(c2C)OC(=O)[C@H](NC(=O)c2[nH]cc(CC(=O)Nc4cc5ccc(O[C@@H]6OC(C)(C)[C@H](OC)[C@@H](OC(=O)c7ccc(C)[nH]7)[C@H]6O)c(C)c5oc4=O)c2C)C3)CC1(C)C` was 0.0629 (active); that for `NC(=O)c1cc[n+](CC2=C(C(=O)[O-])N3C(=O)C(NC(=O)C(c4ccccc4)S(=O)(=O)[O-])C3SC2)cc1.[Na+]` (configuration not stated) was 1.08; that for `CC1(C)SC2C(N3C(=O)C(c4ccccc4)NC3(C)C)C(=O)N2C1C(=O)[O-].[K+]` (configuration not stated) was 0.0443 (active).

Values taken from the supplement of paper PMC9446081.
